Results reported in the supplement of paper PMC10849652.
The full data set covers some 8,800 targets. This sample favours those with a hit. About 0.5% of all pairs of compound and target were hits.

Key:
Experiment in all cases: log2 fold change, soluble protein after heating vs DMSO (PISA); higher = thermal stabilisation; K562 lysate, 10 uM; active = over 0.2 and 3.5 SD of the protein, either way, in both replicates (recomputed)
alvocidib = compound: CN1CC[C@H](c2c(O)cc(O)c3c(=O)cc(-c4ccccc4Cl)oc23)[C@H](O)C1 [alvocidib]
Method in brief: (§1)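 Soluble protein was defined as the supernatant remaining after 21,000xg for 90 min, following pooling of heated aliquots and adjustment to 0.5% NP-40 at 4°C. Before that, crude K562 extract at 1 mg/mL protein in PBS pH 7.4 with 1 mM MgCl2 was treated with 10 μM compound for 30 min and heated for 3 min across 48°C-58°C. Quantification used TMTpro 16plex LC-MS/MS with channel sums equalised, and values are log-two fold changes in thermal stability relative to solvent controls from duplicates.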

Tubastatin A = compound: CN1CCc2c(c3ccccc3n2Cc2ccc(C(=O)NO)cc2)C1 [Tubastatin A]
Method in brief: as §1

[1] = compound: CNC(=O)C1=CC=CC=C1NC2=NC(=NC=C2Cl)NC3=C(C=C(C=C3)N4CCOCC4)OC
Method in brief: as §1

defactinib = compound: CNC(=O)c1ccc(Nc2ncc(C(F)(F)F)c(NCc3nccnc3N(C)S(C)(=O)=O)n2)cc1 [defactinib]
Method in brief: as §1

[2] = compound: CNc1nc(-c2ccc3c(N)n[nH]c3c2)cc(N2C[C@@H](C(=O)NC3CCCCC3)CC[C@H]2C)n1
Method in brief: as §1

encorafenib = compound: COC(=O)N[C@@H](C)CNc1nccc(-c2cn(C(C)C)nc2-c2cc(Cl)cc(NS(C)(=O)=O)c2F)n1 [encorafenib]
Method in brief: as §1

[3] = compound: COC(=O)[C@H](CCSC)NC(=O)C1=C(C=C(C=C1)NC[C@H](CS)N)C2=CC=CC=C2
Method in brief: as §1

alisertib = compound: COc1cc(Nc2ncc3c(n2)-c2ccc(Cl)cc2C(c2c(F)cccc2OC)=NC3)ccc1C(=O)O [alisertib]
Method in brief: as §1

[4] = compound: COc1cc2nc(-c3cc(F)ccc3O)nc(N[C@@H]3CNC[C@H]3C(C)(C)O)c2cc1OC
Method in brief: as §1

gefitinib = compound: COc1cc2ncnc(Nc3ccc(F)c(Cl)c3)c2cc1OCCCN1CCOCC1 [gefitinib]
Method in brief: as §1

lapatinib = compound: CS(=O)(=O)CCNCc1ccc(-c2ccc3ncnc(Nc4ccc(OCc5cccc(F)c5)c(Cl)c4)c3c2)o1 [lapatinib]
Method in brief: as §1

pictilisib = compound: CS(=O)(=O)N1CCN(Cc2cc3nc(-c4cccc5[nH]ncc45)nc(N4CCOCC4)c3s2)CC1 [pictilisib]
Method in brief: as §1

crizotinib = compound: C[C@@H](Oc1cc(-c2cnn(C3CCNCC3)c2)cnc1N)c1c(Cl)ccc(F)c1Cl [crizotinib]
Method in brief: as §1

[5] = compound: C[C@H](C1=CC=C(C=C1)C(=O)NC2=C3C=CNC3=NC=C2)N
Method in brief: as §1

duvelisib = compound: C[C@H](Nc1ncnc2nc[nH]c12)c1cc2cccc(Cl)c2c(=O)n1-c1ccccc1 [duvelisib]
Method in brief: as §1

gandotinib = compound: Cc1cc(Nc2cc(CN3CCOCC3)c3nc(C)c(Cc4ccc(Cl)cc4F)n3n2)n[nH]1 [gandotinib]
Method in brief: as §1

tozasertib = compound: Cc1cc(Nc2cc(N3CCN(C)CC3)nc(Sc3ccc(NC(=O)C4CC4)cc3)n2)n[nH]1 [tozasertib]
Method in brief: as §1

doramapimod = compound: Cc1ccc(-n2nc(C(C)(C)C)cc2NC(=O)Nc2ccc(OCCN3CCOCC3)c3ccccc23)cc1 [doramapimod]
Method in brief: as §1

bafetinib = compound: Cc1ccc(NC(=O)c2ccc(CN3CC[C@H](N(C)C)C3)c(C(F)(F)F)c2)cc1Nc1nccc(-c2cncnc2)n1 [bafetinib]
Method in brief: as §1

[6] = compound: Cc1cccc(CC(=O)N2CCc3c2ccc(-c2cn(C)c4ncnc(N)c24)c3F)n1
Method in brief: as §1

Measured: log2 fold change

CWC22 (UniProt Q9HCG8)
Sequence of UniProt Q9HCG8 (Q9HCG8 whole entry, looked up): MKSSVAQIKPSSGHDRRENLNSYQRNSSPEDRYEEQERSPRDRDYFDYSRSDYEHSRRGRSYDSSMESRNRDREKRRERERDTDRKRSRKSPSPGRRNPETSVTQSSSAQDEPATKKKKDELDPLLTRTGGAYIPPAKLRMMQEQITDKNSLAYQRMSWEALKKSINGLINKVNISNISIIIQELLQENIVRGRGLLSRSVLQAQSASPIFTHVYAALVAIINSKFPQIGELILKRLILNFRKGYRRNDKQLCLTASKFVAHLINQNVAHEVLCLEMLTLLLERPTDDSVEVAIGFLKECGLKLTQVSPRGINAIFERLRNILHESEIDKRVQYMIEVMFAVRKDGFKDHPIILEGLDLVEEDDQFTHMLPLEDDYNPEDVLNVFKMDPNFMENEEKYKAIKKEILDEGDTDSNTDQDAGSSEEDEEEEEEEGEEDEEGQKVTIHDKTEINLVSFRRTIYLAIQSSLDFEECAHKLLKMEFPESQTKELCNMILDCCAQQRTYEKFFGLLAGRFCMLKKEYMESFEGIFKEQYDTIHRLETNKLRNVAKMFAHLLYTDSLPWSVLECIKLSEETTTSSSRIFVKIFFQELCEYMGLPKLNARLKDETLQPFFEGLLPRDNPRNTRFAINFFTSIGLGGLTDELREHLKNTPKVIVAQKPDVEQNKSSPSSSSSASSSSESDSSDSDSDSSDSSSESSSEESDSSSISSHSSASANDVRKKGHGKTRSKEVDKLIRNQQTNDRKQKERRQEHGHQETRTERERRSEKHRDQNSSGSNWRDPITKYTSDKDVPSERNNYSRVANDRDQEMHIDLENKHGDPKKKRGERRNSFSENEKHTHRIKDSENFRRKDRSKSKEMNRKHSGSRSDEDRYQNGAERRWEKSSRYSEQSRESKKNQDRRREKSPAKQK
active: [5] 0.46
inactive: alvocidib 0.112 | Tubastatin A -0.035 | [1] 0 | defactinib -0.026 | [2] -0.036 | encorafenib 0.046 | [3] 0.093 | alisertib -0.065 | [4] -0.058 | gefitinib -0.028 | lapatinib 0.059 | pictilisib -0.027 | crizotinib -0.051 | duvelisib 0.011 | gandotinib -0.207 | tozasertib 0.072 | doramapimod -0.019 | bafetinib -0.088 | [6] -0.109

CIC (UniProt I3L2J0)
inactive: alvocidib 0.005 | Tubastatin A -0.03 | [1] 0.072 | defactinib 0.041 | [2] 0.035 | encorafenib -0.002 | [3] 0.052 | alisertib -0.027 | [4] 0.158 | gefitinib -0.098 | lapatinib -0.074 | pictilisib -0.02 | crizotinib -0.002 | [5] -0.052 | duvelisib -0.047 | gandotinib 0.006 | tozasertib 0.02 | doramapimod -0.036 | bafetinib -0.08 | [6] 0.037

DNM2 (UniProt P50570)
Sequence of UniProt P50570 (P50570 whole entry, looked up): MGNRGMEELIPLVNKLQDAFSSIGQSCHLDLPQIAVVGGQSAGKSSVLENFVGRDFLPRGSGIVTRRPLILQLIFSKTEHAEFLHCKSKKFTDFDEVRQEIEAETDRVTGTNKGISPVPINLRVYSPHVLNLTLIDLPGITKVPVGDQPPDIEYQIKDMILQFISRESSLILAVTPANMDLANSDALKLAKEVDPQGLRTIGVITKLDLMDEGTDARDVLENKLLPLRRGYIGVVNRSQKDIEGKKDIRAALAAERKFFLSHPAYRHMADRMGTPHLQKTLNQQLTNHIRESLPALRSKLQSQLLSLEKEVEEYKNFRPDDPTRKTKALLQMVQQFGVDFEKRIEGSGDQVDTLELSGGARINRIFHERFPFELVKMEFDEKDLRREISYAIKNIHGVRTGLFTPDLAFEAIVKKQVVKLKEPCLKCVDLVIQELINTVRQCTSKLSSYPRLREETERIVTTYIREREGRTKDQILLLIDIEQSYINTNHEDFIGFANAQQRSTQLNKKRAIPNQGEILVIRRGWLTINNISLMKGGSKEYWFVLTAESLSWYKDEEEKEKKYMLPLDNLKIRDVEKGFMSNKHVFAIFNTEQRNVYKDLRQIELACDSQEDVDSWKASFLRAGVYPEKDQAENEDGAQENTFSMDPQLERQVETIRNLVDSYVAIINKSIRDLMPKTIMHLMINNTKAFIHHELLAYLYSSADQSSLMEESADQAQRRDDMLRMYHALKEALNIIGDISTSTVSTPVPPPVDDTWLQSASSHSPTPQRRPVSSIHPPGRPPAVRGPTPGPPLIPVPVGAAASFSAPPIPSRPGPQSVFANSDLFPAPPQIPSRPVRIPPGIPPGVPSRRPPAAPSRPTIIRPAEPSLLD
inactive: alvocidib 0.037 | Tubastatin A -0.051 | [1] 0.024 | defactinib 0.007 | [2] 0.029 | encorafenib -0.004 | [3] 0.061 | alisertib 0.014 | [4] -0.02 | gefitinib 0.006 | lapatinib -0.003 | pictilisib 0.022 | crizotinib -0.013 | [5] 0.021 | duvelisib -0.007 | gandotinib -0.076 | tozasertib 0.001 | doramapimod 0.033 | bafetinib -0.011 | [6] 0.035

COL6A5 (UniProt A8TX70)
Sequence of UniProt A8TX70 (A8TX70 whole entry, looked up): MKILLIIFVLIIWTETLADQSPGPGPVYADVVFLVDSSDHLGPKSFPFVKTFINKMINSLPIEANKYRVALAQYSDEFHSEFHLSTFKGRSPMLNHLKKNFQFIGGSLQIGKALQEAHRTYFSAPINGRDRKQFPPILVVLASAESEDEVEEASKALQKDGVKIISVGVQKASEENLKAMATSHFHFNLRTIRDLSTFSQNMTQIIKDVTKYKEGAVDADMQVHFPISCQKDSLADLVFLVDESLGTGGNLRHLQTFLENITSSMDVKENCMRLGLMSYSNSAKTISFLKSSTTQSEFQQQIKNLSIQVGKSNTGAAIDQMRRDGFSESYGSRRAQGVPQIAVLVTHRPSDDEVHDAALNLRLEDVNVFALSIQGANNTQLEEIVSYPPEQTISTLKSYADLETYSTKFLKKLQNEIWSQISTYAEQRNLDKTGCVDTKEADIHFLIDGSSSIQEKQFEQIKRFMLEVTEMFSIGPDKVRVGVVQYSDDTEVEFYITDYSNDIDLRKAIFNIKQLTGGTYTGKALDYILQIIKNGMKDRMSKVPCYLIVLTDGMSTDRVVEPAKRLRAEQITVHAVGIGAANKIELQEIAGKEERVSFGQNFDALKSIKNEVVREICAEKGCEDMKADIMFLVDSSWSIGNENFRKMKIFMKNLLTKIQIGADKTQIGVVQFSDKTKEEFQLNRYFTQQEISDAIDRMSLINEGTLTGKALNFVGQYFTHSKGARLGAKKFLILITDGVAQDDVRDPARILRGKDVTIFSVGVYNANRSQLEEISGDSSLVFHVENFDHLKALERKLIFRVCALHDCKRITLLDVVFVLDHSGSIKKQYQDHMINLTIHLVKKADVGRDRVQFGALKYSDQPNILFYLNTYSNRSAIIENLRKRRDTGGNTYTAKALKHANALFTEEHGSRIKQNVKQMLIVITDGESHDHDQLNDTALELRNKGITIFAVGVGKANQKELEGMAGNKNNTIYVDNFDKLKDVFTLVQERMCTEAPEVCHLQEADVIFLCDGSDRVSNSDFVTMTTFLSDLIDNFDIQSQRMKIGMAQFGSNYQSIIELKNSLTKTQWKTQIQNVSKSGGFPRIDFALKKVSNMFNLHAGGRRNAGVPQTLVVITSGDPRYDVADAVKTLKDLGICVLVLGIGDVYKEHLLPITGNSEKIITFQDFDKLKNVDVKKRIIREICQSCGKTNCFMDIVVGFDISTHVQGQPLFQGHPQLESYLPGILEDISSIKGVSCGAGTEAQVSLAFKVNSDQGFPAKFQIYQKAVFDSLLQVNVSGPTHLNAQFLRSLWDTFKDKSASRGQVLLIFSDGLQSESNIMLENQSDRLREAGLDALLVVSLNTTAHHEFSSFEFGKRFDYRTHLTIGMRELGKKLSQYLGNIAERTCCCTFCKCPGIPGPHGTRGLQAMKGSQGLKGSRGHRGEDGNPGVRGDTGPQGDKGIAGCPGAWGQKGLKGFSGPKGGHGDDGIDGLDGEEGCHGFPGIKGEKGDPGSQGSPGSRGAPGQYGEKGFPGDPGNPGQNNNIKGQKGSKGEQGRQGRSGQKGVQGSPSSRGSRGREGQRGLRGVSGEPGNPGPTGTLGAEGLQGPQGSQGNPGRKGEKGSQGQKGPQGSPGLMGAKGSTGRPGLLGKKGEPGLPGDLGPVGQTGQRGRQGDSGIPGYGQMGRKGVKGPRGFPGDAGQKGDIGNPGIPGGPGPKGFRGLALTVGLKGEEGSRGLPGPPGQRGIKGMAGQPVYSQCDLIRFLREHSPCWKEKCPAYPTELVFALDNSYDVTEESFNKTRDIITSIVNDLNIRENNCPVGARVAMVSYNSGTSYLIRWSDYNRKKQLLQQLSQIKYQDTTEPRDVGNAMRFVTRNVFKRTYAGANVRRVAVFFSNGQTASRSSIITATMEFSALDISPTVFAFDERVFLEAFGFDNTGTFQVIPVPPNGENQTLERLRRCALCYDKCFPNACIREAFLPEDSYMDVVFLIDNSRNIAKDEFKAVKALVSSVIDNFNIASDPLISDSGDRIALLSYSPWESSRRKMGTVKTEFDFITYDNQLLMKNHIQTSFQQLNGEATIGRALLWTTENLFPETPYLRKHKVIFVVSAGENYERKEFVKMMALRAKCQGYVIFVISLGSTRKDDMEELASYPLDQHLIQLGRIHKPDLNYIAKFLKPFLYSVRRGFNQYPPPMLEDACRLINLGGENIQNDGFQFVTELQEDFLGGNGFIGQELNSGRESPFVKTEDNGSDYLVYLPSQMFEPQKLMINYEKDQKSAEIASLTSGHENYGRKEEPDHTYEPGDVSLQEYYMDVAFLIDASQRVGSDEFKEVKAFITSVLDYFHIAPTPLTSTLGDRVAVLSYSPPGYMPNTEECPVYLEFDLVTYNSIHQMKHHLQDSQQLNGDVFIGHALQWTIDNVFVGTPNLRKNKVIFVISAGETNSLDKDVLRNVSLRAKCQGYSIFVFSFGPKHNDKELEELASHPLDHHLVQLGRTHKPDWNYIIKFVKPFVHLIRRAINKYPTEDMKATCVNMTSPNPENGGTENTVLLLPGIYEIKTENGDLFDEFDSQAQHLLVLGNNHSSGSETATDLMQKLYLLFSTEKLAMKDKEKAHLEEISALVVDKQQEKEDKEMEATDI
inactive: alvocidib -0.544 | Tubastatin A 0.029 | [1] -0.048 | defactinib -0.111 | [2] 0.256 | encorafenib -0.088 | [3] 0.1 | alisertib -0.038 | [4] 0.07 | gefitinib -0.034 | lapatinib -0.07 | pictilisib -0.035 | crizotinib -0.197 | duvelisib 0.013 | gandotinib 0.295 | tozasertib -0.099 | doramapimod 0.053 | bafetinib -0.13
active: [5] -0.966 | [6] 0.486

CSNK2A1 (UniProt P68400)
Sequence of UniProt P68400 (P68400 whole entry, looked up): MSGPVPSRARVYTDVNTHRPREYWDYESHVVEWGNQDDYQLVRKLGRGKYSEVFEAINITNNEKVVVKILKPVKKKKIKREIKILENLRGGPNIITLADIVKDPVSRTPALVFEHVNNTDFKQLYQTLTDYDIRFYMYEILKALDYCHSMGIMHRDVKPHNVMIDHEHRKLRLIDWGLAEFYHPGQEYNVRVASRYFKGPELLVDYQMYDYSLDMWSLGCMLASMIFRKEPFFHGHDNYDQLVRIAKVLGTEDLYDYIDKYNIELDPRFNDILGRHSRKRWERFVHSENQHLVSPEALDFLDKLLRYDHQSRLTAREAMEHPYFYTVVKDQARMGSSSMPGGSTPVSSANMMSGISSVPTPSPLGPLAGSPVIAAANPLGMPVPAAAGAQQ
active: [1] 0.337
inactive: alvocidib 0.077 | Tubastatin A 0.019 | defactinib 0.056 | [2] -0.002 | encorafenib -0.004 | [3] -0.005 | alisertib 0.012 | [4] 0.112 | gefitinib -0.024 | lapatinib -0.038 | pictilisib 0.016 | crizotinib 0.007 | [5] -0.021 | duvelisib -0.002 | gandotinib -0.007 | tozasertib -0.006 | doramapimod -0.003 | bafetinib 0.027 | [6] -0.018

CHMP4A isoform 2 (UniProt Q9BY43)
Sequence of UniProt Q9BY43 (Q9BY43 whole entry, looked up): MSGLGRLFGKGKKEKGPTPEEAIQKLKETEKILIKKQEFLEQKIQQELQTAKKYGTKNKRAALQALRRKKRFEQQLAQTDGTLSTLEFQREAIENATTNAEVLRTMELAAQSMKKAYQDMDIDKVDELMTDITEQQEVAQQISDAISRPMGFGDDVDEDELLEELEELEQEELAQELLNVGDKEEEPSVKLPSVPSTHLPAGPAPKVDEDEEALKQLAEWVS
active: [5] -0.227
inactive: alvocidib -0.096 | Tubastatin A 0.048 | [1] -0.01 | defactinib 0.007 | [2] 0.039 | encorafenib 0.026 | [3] -0.001 | alisertib 0.028 | [4] 0.043 | gefitinib 0.041 | lapatinib 0.009 | pictilisib 0.022 | crizotinib -0.047 | duvelisib -0.001 | gandotinib 0.182 | tozasertib -0.01 | doramapimod 0.054 | bafetinib -0.036 | [6] 0.18

DCP2 (UniProt Q8IU60)
inactive: alvocidib 0.023 | Tubastatin A -0.195 | [1] -0.013 | defactinib -0.045 | [2] 0 | encorafenib 0 | [3] -0.117 | alisertib -0.02 | [4] 0 | gefitinib 0.041 | lapatinib -0.027 | pictilisib 0.011 | crizotinib 0.038 | [5] 0.021 | duvelisib -0.011 | gandotinib -0.148 | tozasertib 0.018 | doramapimod 0.01 | bafetinib -0.062 | [6] -0.041

CXorf38 (UniProt Q8TB03)
inactive: alvocidib 0 | Tubastatin A 0.039 | [1] 0.04 | defactinib -0.012 | [2] -0.016 | encorafenib 0.02 | [3] -0.012 | alisertib -0.021 | [4] -0.058 | gefitinib -0.056 | lapatinib -0.05 | pictilisib -0.017 | crizotinib -0.019 | [5] -0.039 | duvelisib 0.013 | gandotinib 0.037 | tozasertib 0.037 | doramapimod 0.013 | bafetinib -0.018 | [6] -0.033
